# ELG1 repair inh – qHTS screen for small molecules that inhibit ELG1-dependent DNA repair in human embryonic kidney (HEK293T) cells expressing luciferase-tagged ELG1. 330,000 compounds, 2.3% hits. AID 504467, 2011. Potency, µM (top dose mostly 46.1 µM), for the others: top-dose activity change, negative = inhibition, usual class: inhibitors. HEK293T ELG1-luciferase reporter, luminescence, 16 h; DNA damage induced by 5-fluorouridine; also: nearly all actives have a fitted effect of over 55% in size
#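 5-Fluorouridine DNA damage + compound/DMSO, 2,000 cells/well, 16 h, 37 °C/5% CO2. ONE-Glo, 30 min RT, luminescence. Readout = decrease in reporter signal.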
# VP16 counter – VP16 counterscreen qHTS for inhibitors of ROR gamma transcriptional activity. 310,000 compounds, 3.5% hits. AID 2546, 2010. Potency, µM (highest dose often 53.6 µM), for the others: at the top dose activity, negative = inhibition, most hits filed as inhibitors. Drosophila S2 Gal4-VP16 UAS-luciferase, luminescence, 20 h;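 also: Gal4-VP16 expression switched on by copper sulfate through the metallothionein promoter; nearly all actives have a fitted effect of over 50% in size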
# TDP1 cell CPT – qHTS for Inhibitors of human tyrosyl-DNA phosphodiesterase 1 (TDP1): qHTS in cells in presence of CPT. chicken DT40 Tdp1-/-;hTDP1 cells + 20 nM CPT, ATP luminescence, 48 h. Potency, µM (titrated, usually from 46.2 µM), inactives show top-dose activity change, negative = growth inhibition, most hits filed as inhibitors. 420,000 compounds, 12% hits; also: nearly all actives have a fitted effect of over 55% in size
#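 Chicken DT40 Tdp1-/- cells stably complemented with human TDP1 were seeded at 400 cells/well in medium containing 20 nM camptothecin, exposed to pin-transferred compounds, and grown at 37 °C for at least 48 hr. Viability was read as ATP luminescence.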
# DT40 TDP1 no CPT – qHTS for Inhibitors of human tyrosyl-DNA phosphodiesterase 1 (TDP1): qHTS in cells in absence of CPT. DT40 Tdp1-/- hTDP1 cells, no CPT, ATP luminescence, 48 h. Potency, µM (series often up to 46.2 µM), for the others: at the top dose activity change, negative = growth inhibition, actives largely listed as inhibitors. AID 686978, 2013. 420,000 compounds, 15% hits; also: nearly all actives have a fitted effect of over 55% in size
#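 Chicken DT40 Tdp1-/- cells complemented with human TDP1, screened without camptothecin (DMSO vehicle only), 400 cells/well. Compounds pin-transferred, cells incubated at 37 °C for at least 48 hr. Growth read as ATP-dependent luminescence (CellTiter-Glo, 30 min at RT).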
# ALOX12 inh – Primary qHTS assay for inhibitors of human arachidonate 12S-lipoxygenase (ALOX12): Round 2; 580,000 compounds, 1.1% hits; Polyunsaturated fatty acid lipoxygenase ALOX12 (Homo sapiens), P18054; Potency, µM (titrated, usually from 108 µM), for inactives: at the top dose activity change, negative = inhibition, hits mostly inhibitors; purified 12hLO, xylenol orange hydroperoxide absorbance
# Target sequence (P18054 whole entry, looked up): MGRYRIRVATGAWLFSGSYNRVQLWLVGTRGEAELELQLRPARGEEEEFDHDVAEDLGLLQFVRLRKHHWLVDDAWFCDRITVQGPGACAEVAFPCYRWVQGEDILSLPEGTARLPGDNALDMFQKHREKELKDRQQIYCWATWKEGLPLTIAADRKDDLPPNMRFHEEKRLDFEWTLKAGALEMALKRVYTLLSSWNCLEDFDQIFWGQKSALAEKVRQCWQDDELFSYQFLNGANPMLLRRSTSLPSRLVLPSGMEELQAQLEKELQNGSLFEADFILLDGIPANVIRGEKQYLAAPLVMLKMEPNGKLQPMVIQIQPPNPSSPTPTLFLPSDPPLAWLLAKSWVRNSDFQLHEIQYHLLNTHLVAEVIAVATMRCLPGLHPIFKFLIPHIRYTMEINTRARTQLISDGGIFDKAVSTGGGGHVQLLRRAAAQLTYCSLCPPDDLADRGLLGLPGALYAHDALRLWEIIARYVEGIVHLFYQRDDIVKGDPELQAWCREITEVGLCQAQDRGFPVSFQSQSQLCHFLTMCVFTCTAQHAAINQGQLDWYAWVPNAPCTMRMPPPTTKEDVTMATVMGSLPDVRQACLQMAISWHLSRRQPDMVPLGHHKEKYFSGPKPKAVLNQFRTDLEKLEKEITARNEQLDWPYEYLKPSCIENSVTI
#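 Hydroperoxide product was detected by ferrous iron/xylenol orange as the 573 to 405 nm absorbance ratio. Arachidonic acid at 40 uM (final) was turned over for 30 min at room temperature by 150 nM human 12hLO, pH 7.0 Hepes buffer, after 15 min compound preincubation.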
# RORgamma inh – qHTS for inhibitors of ROR gamma transcriptional activity | Nuclear receptor ROR-gamma (Mus musculus), P51450 | Potency, µM (highest dose often 53.6 µM), inactives show at the top dose activity change, negative = inhibition, usual class: inhibitors | Drosophila S2 Gal4-RORgamma UAS-luciferase reporter, 20 h | 310,000 compounds, 5.4% hits; also: nearly all actives have a fitted effect of over 60% in size
#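 A Gal4/UAS one-hybrid system in insect cells: metallothionein-promoter Gal4–ROR gamma fusion plus Photinus luciferase reporter. Copper sulfate 700 uM final, 20 hr ambient incubation, luminescent detection after 10 min with reagent.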
# * marks the source's active call; other numbers are inactive results; ? = inconclusive; . = no result given; ! = a repeat was not active; [ ] = another dose, or the depositor's remark. An excerpt weighted towards active compounds, which were near 15% of everything screened. Calls follow the shape of the dose curve; as a rule, active = well fitted curve in the direction sought with a large enough effect; inconclusive = small, poorly fitted or top-dose-only effect, or another doubt; inactive = no such curve, though single readings can be large; an effect the other way counts as inactive or inconclusive. % is scaled to controls: 0 for no effect and ±100 for the full control effect; potency is read from the fitted curve at half-maximal effect.
SMILES,ELG1 repair inh,VP16 counter,TDP1 cell CPT,DT40 TDP1 no CPT,ALOX12 inh,RORgamma inh
CCO[C@H]1OC(C(=O)NCc2nc3ccccc3[nH]2)=C[C@@H](C2CCCCC2)[C@@H]1CCCO,?,4%,13µM*,15µM*,0%,32%
O/N=C/c1ccc(OCc2ccccc2)cc1,.,.,.,.,-19%,.
CCNc1ccc(S(=O)(=O)N(CC)CC)cc1NC(=O)c1ccccc1F,.,.,.,.,-23%,.
Cc1ccc(Sc2ccc(NC(=O)CCl)cc2)c(C)c1,?,5µM*,15µM*,18µM*,?,2.8µM*
CCOC(=O)CSc1nc2ccc(NC(=O)c3cccc(F)c3)cc2s1,.,.,-21%,-27%,-9%,.
COc1ccc(OC)c(CN2CCCCCC2)c1,-2%,-6%,26%,8%,?,-9%
O=C(Cc1cccs1)Nc1cc(S(=O)(=O)N2CCCCC2)ccc1Cl,0%,.,-18%,-18%,0%,.
CCC(C)NC(=O)Cc1ccc(-c2ccccc2)cc1 (stereo not drawn),-16%,?,?,21µM*,-6%,25%
CCCN1C(=O)/C(=c2\sc3nc(=O)c(Cc4ccc(C)cc4)nn3c2=O)c2ccccc21,-9%,1%,4%,-22%,50µM*,-8%
CCCn1c(=S)[nH]c2cc(C(=O)N(CCO)Cc3ccccc3)ccc2c1=O,-11%,?,-17%,-24%,-15%,13µM*
CC(C)C(NC(=O)Cn1cnc(C#N)n1)c1ccccc1 (stereo not drawn),.,.,.,.,1%,.
NC(=O)NNc1ncc(C(F)(F)F)cc1Cl,-7%,-12%,2%,7%,-3%,7%
COc1ccc(CNC(=O)C2CCN(S(=O)(=O)c3ccc(N4CCCC4=O)cc3)CC2)cc1,.,.,26µM*,12µM*,12%,.
CCCCn1nnnc1C(c1ccc(OC)cc1)N1CCN(C/C=C/c2ccccc2)CC1 (stereo not drawn),.,.,?,18µM*,?,.
N#CCSc1nnc(-c2ccccc2)n1-c1ccc(Cl)cc1,.,.,.,.,-19%,.
Nc1nc2c(s1)C(c1ccc(F)cc1F)CC(=O)N2 (stereo not drawn),.,.,.,.,13µM*,.
Cc1ccc(C)c(CC(=O)N2CCCCC2c2cc(C(=O)Nc3ccc(F)c(Cl)c3)no2)c1 (stereo not drawn),.,.,21µM*,23µM*,9%,.
CCCCCOc1ccc2c(C)c(CCCCC)c(=O)oc2c1,.,.,.,.,-1%,.
Cc1ccc(NC(=O)c2ccc(N/N=C/c3cccc(O)c3)c([N+](=O)[O-])c2)cc1,-24%,?,9.2µM*,12µM*,-29%,?
CC(C)(C)C(=O)N/C(N)=N/c1nc2ccccc2o1,?,?,?,?,210%,4µM*
CCOc1cc(C(=S)N2CCOCC2)cc(Br)c1OS(=O)(=O)c1ccccc1,-25%,8%,?,23µM*,-16%,-2%
CC(C)N(C(=O)[C@H]1C[C@H](CC(=O)NCCCN(C)C)C(=O)N2CCc3c([nH]c4ccc(Cl)cc34)[C@]12C)C(C)C,?,.,?,15µM*,5%,.
